# Assay results as given in paper PMC11062922 (Nature Chemical Biology, 2023).
# Where two headings read alike, the source gives them in different places.
# Tests used:
# GSK3A = test system: GSK3A; design: species or system human, MV4-11 + K-562 + COLO205 + SK-N-BE2 + OVCAR-8; conditions: read-out: apparent Kd, n = 1
# GSK3B = test system: GSK3B; design: species or system human, MV4-11 + K-562 + COLO205 + SK-N-BE2 + OVCAR-8; conditions: read-out: apparent Kd, n = 1
# PAK4 = test system: PAK4; design: species or system human, MV4-11 + K-562 + COLO205 + SK-N-BE2 + OVCAR-8; conditions: read-out: apparent Kd, n = 1
# PKN1 = test system: PKN1; design: species or system human, MV4-11 + K-562 + COLO205 + SK-N-BE2 + OVCAR-8; conditions: read-out: apparent Kd, n = 1
# PKN3 [1] = conditions: hek293t cells
# GAK = test system: GAK; design: species or system human, MV4-11 + K-562 + COLO205 + SK-N-BE2 + OVCAR-8; conditions: read-out: apparent Kd, compound concentrations: 100 nM and 1000 nM (sheet 'Samples'), n = 1
# PKN3 [2] = test system: PKN3; design: species or system human, MV4-11 + K-562 + COLO205 + SK-N-BE2 + OVCAR-8; conditions: read-out: apparent Kd, compound concentrations: 100 nM and 1000 nM (sheet 'Samples'), n = 1;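 as to IC50: NanoBRET target engagement in HEK293T cells transiently expressing full-length PKN3 with C-terminal NanoLuc, displacement of fluorescent tracer K5 (500 nM), BRET read after 2 h equilibration at 37 °C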
# RET = test system: RET; design: species or system human, MV4-11 + K-562 + COLO205 + SK-N-BE2 + OVCAR-8; conditions: read-out: apparent Kd, compound concentrations: 100 nM and 1000 nM (sheet 'Samples'), n = 1
# Q6ZSR9 = Q6ZSR9 (human, UniProt Q6ZSR9); design: species or system MV4-11 + K-562 + COLO205 + SK-N-BE2 + OVCAR-8; conditions: read-out: apparent Kd, compound concentrations: 100 nM and 1000 nM (sheet 'Samples'), n = 1
# Q6ZSR9, sequence (Q6ZSR9 whole entry, looked up): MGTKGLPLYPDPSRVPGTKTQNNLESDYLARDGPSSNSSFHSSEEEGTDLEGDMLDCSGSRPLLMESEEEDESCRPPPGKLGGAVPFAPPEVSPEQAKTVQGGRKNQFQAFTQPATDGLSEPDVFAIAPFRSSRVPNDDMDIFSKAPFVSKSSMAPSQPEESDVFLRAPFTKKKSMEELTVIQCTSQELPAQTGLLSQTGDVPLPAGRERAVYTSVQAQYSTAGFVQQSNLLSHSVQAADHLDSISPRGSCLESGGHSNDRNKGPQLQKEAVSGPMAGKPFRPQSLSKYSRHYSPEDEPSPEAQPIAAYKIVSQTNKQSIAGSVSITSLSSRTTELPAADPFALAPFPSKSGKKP
# AAK1 = test system: AAK1; design: species or system human, MV4-11 + K-562 + COLO205 + SK-N-BE2 + OVCAR-8; conditions: read-out: apparent Kd; compound concentrations: 100 nM and 1000 nM (sheet 'Samples'), CATDS: 1.4474046603820999E-2; n = 1
# BMP2K = test system: BMP2K; design: species or system human, MV4-11 + K-562 + COLO205 + SK-N-BE2 + OVCAR-8; conditions: read-out: apparent Kd; compound concentrations: 100 nM and 1000 nM (sheet 'Samples'), CATDS: 1.20459910405703E-2; n = 1
# CLK1 = test system: CLK1; design: species or system human, MV4-11 + K-562 + COLO205 + SK-N-BE2 + OVCAR-8; conditions: read-out: apparent Kd; compound concentrations: 100 nM and 1000 nM (sheet 'Samples'), CATDS: 1.5060802907151999E-2; n = 1
# CLK4 = test system: CLK4; design: species or system human, MV4-11 + K-562 + COLO205 + SK-N-BE2 + OVCAR-8; conditions: read-out: apparent Kd; compound concentrations: 100 nM and 1000 nM (sheet 'Samples'), CATDS: 1.3844573276346099E-2; n = 1
# CSNK2A1;CSNK2A3 = test system: CSNK2A1;CSNK2A3; design: species or system human, MV4-11 + K-562 + COLO205 + SK-N-BE2 + OVCAR-8; conditions: read-out: apparent Kd; compound concentrations: 100 nM and 1000 nM (sheet 'Samples'), CATDS: 1.1541786487004701E-2; n = 1
# CSNK2A2 = test system: CSNK2A2; design: species or system human, MV4-11 + K-562 + COLO205 + SK-N-BE2 + OVCAR-8; conditions: read-out: apparent Kd; compound concentrations: 100 nM and 1000 nM (sheet 'Samples'), CATDS: 1.10304448511726E-2; n = 1
# FLT4 = test system: FLT4; design: species or system human, MV4-11 + K-562 + COLO205 + SK-N-BE2 + OVCAR-8; conditions: read-out: apparent Kd; compound concentrations: 100 nM and 1000 nM (sheet 'Samples'), CATDS: 1.33586959494144E-2; n = 1
# NUAK1 = test system: NUAK1; design: species or system human, MV4-11 + K-562 + COLO205 + SK-N-BE2 + OVCAR-8; conditions: read-out: apparent Kd; compound concentrations: 100 nM and 1000 nM (sheet 'Samples'), CATDS: 1.03638923622048E-2; n = 1
# PRKAG1 = test system: PRKAG1; design: species or system human, MV4-11 + K-562 + COLO205 + SK-N-BE2 + OVCAR-8; conditions: read-out: apparent Kd; compound concentrations: 100 nM and 1000 nM (sheet 'Samples'), CATDS: 3.6022361277962302E-2; n = 1
# SIK2 = test system: SIK2; design: species or system human, MV4-11 + K-562 + COLO205 + SK-N-BE2 + OVCAR-8; conditions: read-out: apparent Kd; compound concentrations: 100 nM and 1000 nM (sheet 'Samples'), CATDS: 1.66377583432985E-2; n = 1
# [3] = compound concentrations:100 nM and 1000 nM (sheet 'Samples')
smiles,measurement,setting,value
CCn1c(-c2nonc2N)nc2c(C#CC(C)(C)O)nc(OCCN)cc21.CCn1c(-c2nonc2N)nc2c(C#CC(C)(C)O)nc(OCCN)cc21.Cl.Cl [GSK902056A],potency estimated from few doses,GSK3A; [3],113 nM
same,potency estimated from few doses,GSK3B; [3],136 nM
same,potency estimated from few doses,PAK4; [3],677 nM
same,potency estimated from few doses,PKN1; [3],85 nM
same,IC50,"PKN3 [1]; read-out: Average, SD, n = 4",99.2 nM
same,IC50,PKN3 [1]; read-out: Rep 1,234 nM
same,IC50,PKN3 [1]; read-out: Rep 2,56.5 nM
same,IC50,PKN3 [1]; read-out: Rep 3,27 nM
same,IC50,PKN3 [1]; read-out: Rep 4,79.2 nM
CCn1c(-c2nonc2N)nc2c(-c3ccccc3)ncc(OCCCN)c21.CCn1c(-c2nonc2N)nc2c(-c3ccccc3)ncc(OCCCN)c21.O=C(O)C(F)(F)F.O=C(O)C(F)(F)F [GSK260205A],potency estimated from few doses,GAK; CATDS: 2.96050281932086E-2,1380 nM
same,potency estimated from few doses,PKN3 [2]; CATDS: 0.85080270266883096,1.1 nM
same,potency estimated from few doses,RET; CATDS: 8.7615337764420001E-2,99.7 nM
same,IC50,"PKN3 [1]; read-out: Average, SD, n = 4",22.3 nM
same,IC50,PKN3 [1]; read-out: Rep 1,73.6 nM
same,IC50,PKN3 [1]; read-out: Rep 2,6.19 nM
same,IC50,PKN3 [1]; read-out: Rep 3,6.22 nM
same,IC50,PKN3 [1]; read-out: Rep 4,3.37 nM
CCn1c(-c2nonc2N)nc2c(C#CC(C)(C)O)nc(CN3CCCC3)cc21 [GSK1000163A],potency estimated from few doses,PKN3 [2]; CATDS: 0.30633787059967998,558 nM
same,potency estimated from few doses,Q6ZSR9; CATDS: 0.15882546471257,2130 nM
same,IC50,"PKN3 [1]; read-out: Average, SD, n = 4",6970 nM
same,IC50,PKN3 [1]; read-out: Rep 1,11100 nM
same,IC50,PKN3 [1]; read-out: Rep 2,9200 nM
same,IC50,PKN3 [1]; read-out: Rep 3,6130 nM
same,IC50,PKN3 [1]; read-out: Rep 4,1430 nM
Cl.Nc1c(C(=O)c2cccc(C#CCN3CCCCC3)c2)cnn1-c1ccc(F)cc1 [RO1154461-001],potency estimated from few doses,AAK1,607 nM
same,potency estimated from few doses,BMP2K,1000 nM
same,potency estimated from few doses,CLK1,552 nM
same,potency estimated from few doses,CLK4,679 nM
same,potency estimated from few doses,CSNK2A1;CSNK2A3,1140 nM
same,potency estimated from few doses,CSNK2A2,1330 nM
same,potency estimated from few doses,FLT4,746 nM
same,potency estimated from few doses,GAK; CATDS: 4.3588593109949197E-2,81.4 nM
same,potency estimated from few doses,"GSK3A; compound concentrations: 100 nM and 1000 nM (sheet 'Samples'), CATDS: 3.2177955723616897E-2",129 nM
same,potency estimated from few doses,"GSK3B; compound concentrations: 100 nM and 1000 nM (sheet 'Samples'), CATDS: 1.7633019943865499E-2",387 nM
same,potency estimated from few doses,NUAK1,1670 nM
same,potency estimated from few doses,"PAK4; compound concentrations: 100 nM and 1000 nM (sheet 'Samples'), CATDS: 1.4039072021364001E-2",656 nM
same,potency estimated from few doses,"PKN1; compound concentrations: 100 nM and 1000 nM (sheet 'Samples'), CATDS: 1.0439948324783401E-2",1630 nM
same,potency estimated from few doses,PKN3 [2]; CATDS: 1.05012639622415E-2,1590 nM
same,potency estimated from few doses,PRKAG1,108 nM
same,potency estimated from few doses,Q6ZSR9; CATDS: 1.44791042777868E-2,607 nM
same,potency estimated from few doses,RET; CATDS: 1.69120998976478E-2,424 nM
same,potency estimated from few doses,SIK2,439 nM
Cc1cccc(Nc2nc(N[C@H]3CCCC[C@H]3N)ncc2C(N)=O)c1.Cl [GSK986310C],potency estimated from few doses,PAK4; [3],322 nM
